The text below walks through data of PubChem BioAssay (NCATS).

Results filed as inconclusive are left out. Active and inactive are the calls of the source. Unless noted, calls come from the whole dose curve; as a rule, active = well fitted curve in the direction sought with a large enough effect; inconclusive = small, poorly fitted or top-dose-only effect, or another doubt; inactive = no such curve, though single readings can be large; an effect the other way counts as inactive or inconclusive.

Assay [1] in a line: qHTS drug screen for cell cycle checkpoint inhibitors in PARPi-resistant BRCA-mutant ovarian cancer cell lines. (AID 1963452; calls by dose curve). The settings on record: PEO1/OlaR viability, CellTiter-Glo luminescence, 96 h, stronger effect = lower value. The method in brief: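 PEO1, PEO4 and PEO1/OlaR ovarian cancer cells, 600 per well, exposed 96 h at 37C to a dilution series. Viability read by CellTiter-Glo luminescence, normalized to DMSO and empty wells; activity summarized as Z-AUC.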

Assay [2] in a line: Dual reporter qHTS for agonist of Pregnane X Receptor (hPXR) against the NCATS DSHEA and TCM libraries: Fluorescence readout (AID 1920058). Note: 0% is about no effect. To be noted: PXR dual reporter cells; series mostly up to 40 µM. A digest of the protocol:
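Viability readout (CellTiter-Fluor, 405/540 nm, 1 h) from agonist-mode PXR dual reporter in hPXR-Luc HepG2 cells. Substances ~24 h, 37 °C, 5% CO2; rifampicin reference, tetraoctyl ammonium bromide cytotoxic control.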

Assay [3] deals with Nuclear receptor subfamily 1 group I member 2 (Homo sapiens) (UniProt O75469). In words: Dual reporter qHTS for agonist of Pregnane X Receptor (hPXR) against the NCATS DSHEA and TCM libraries: Luminescence readout (AID 1920059). Note: 0% is about no effect. To be noted: hPXR dual reporter cells, luciferase luminescence agonist; series mostly up to 40 µM. A digest of the protocol: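 hPXR-LucHepG2 cells in phenol red-free DMEM with 5% charcoal-stripped FBS, 2000 cells/well, attached 5 h, then exposed 24 h at 37C to compounds; rifampicin as positive agonist control (2.8 nM–92 uM). Luciferase luminescence read.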

The target is the same in assay [4]. In words: Dual reporter qHTS for antagonist of Pregnane X Receptor (hPXR) against the NCATS DSHEA and TCM libraries: Luminescence Readout (AID 1920060). Note: 0% is about no effect. The settings on record: hPXR dual reporter cells, luciferase luminescence, antagonist mode; series mostly up to 40 µM. A digest of the protocol: (§1)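 Rifampicin-stimulated (2 uM final) hPXR-luciferase HepG2 cells were treated for 24 h with DSNP/TCM substances. Viability came from CellTiter-Fluor fluorescence, reporter activity from ONE-Glo luminescence.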
(qHTS replaces the single test concentration by a dilution series.)

Assay [5] can be described thus: Dual reporter qHTS for antagonist of Pregnane X Receptor (hPXR) against the NCATS DSHEA and TCM libraries: Fluorescence Readout (AID 1920061). Note: 0% is about no effect. To be noted: PXR dual reporter cells, antagonist mode; series mostly up to 40 µM. The method in brief:
as §1

The nature of assay [6]: qHTS for identification of novel therapeutic agents for treatment of microphthalmiaassociated transcription factor (MiT) renal cell carcinoma (RCC) (AID 1963991). The settings on record: CellTiter-Glo, 48 h, stronger effect = lower value. A digest of the protocol: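 Viability of three TFE3-fusion renal carcinoma lines measured by CellTiter-Glo after 48 h treatment with each of 1912 compounds at 11 concentrations. Responses scaled between DMSO (100%) and empty wells (0%) before curve fitting.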

Assay [7] is described as follows: qHTS profiling for inhibitors of Plasmodium falciparum proliferation (AID 504749).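 Note: 0% = DMSO vehicle and full inhibition = artemisinin control; nearly all actives have a fitted effect of over 60% in size.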 To be noted: P. falciparum in erythrocytes, SYBR Green DNA, 72 h, at 28.7 µM (top of the series). The method in brief:
(§2)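 Quantitative HTS: compounds pinned into medium, infected erythrocytes added (0.3% parasitemia, 2.5% hematocrit), 72 h culture at 37 C under 5% CO2. Saponin/Triton lysis with SYBR Green I, overnight RT, then fluorescence read.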

The subject of assay [8] is 3D7. Described as above. The settings on record: P. falciparum in erythrocytes, SYBR Green DNA, 72 h; series mostly up to 28.7 µM. The method in brief:
as §2

The subject of assay [9] is 7G8. The description is as above. The settings on record: P. falciparum in erythrocytes, SYBR Green DNA, 72 h; series mostly up to 28.7 µM. The method in brief:
as §2

Assay [10] concerns AA1029. The description is as above. The settings on record: P. falciparum in erythrocytes, SYBR Green DNA, 72 h; series mostly up to 28.7 µM. A digest of the protocol:
as §2

Assay [11] concerns AS120. The description is as above. To be noted: P. falciparum in erythrocytes, SYBR Green DNA, 72 h; series mostly up to 28.7 µM. The method in brief: as §2
For assay [12], the system named is ATS189. The description is as above. To be noted: P. falciparum in erythrocytes, SYBR Green DNA, 72 h; series mostly up to 28.7 µM. The method in brief:
as §2

In assay [13] the test system is ATS95. The description is as above. To be noted: P. falciparum in erythrocytes, SYBR Green DNA, 72 h; series mostly up to 28.7 µM. A digest of the protocol:
as §2

The subject of assay [14] is C2A. The assay is described as above. The settings on record: P. falciparum in erythrocytes, SYBR Green DNA, 72 h; series mostly up to 28.7 µM. The method in brief:
as §2

Assay [15] concerns CP185. The assay is described as above. The settings on record: P. falciparum in erythrocytes, SYBR Green DNA, 72 h; series mostly up to 28.7 µM. A digest of the protocol: as §2
Assay [16] deals with CP191. The assay is described as above. To be noted: P. falciparum in erythrocytes, SYBR Green DNA, 72 h; series mostly up to 28.7 µM. A digest of the protocol: as §2
Assay [17] deals with CP192. The description is as above. The settings on record: P. falciparum in erythrocytes, SYBR Green DNA, 72 h; series mostly up to 28.7 µM. The method in brief: as §2
Assay [18] relates to CP194. Described as above. The settings on record: P. falciparum in erythrocytes, SYBR Green DNA, 72 h; series mostly up to 28.7 µM. The method in brief:
as §2

The test system of assay [19] is CP201. Described as above. The settings on record: P. falciparum in erythrocytes, SYBR Green DNA, 72 h; series mostly up to 28.7 µM. A digest of the protocol:
as §2

The test system of assay [20] is CP203. The assay is described as above. The settings on record: P. falciparum in erythrocytes, SYBR Green DNA, 72 h; series mostly up to 28.7 µM. A digest of the protocol: as §2
[21] abbreviates: measured here: PEO1 parental Z-AUC.

Sequence of Nuclear receptor subfamily 1 group I member 2 (Homo sapiens) (O75469 whole entry, looked up): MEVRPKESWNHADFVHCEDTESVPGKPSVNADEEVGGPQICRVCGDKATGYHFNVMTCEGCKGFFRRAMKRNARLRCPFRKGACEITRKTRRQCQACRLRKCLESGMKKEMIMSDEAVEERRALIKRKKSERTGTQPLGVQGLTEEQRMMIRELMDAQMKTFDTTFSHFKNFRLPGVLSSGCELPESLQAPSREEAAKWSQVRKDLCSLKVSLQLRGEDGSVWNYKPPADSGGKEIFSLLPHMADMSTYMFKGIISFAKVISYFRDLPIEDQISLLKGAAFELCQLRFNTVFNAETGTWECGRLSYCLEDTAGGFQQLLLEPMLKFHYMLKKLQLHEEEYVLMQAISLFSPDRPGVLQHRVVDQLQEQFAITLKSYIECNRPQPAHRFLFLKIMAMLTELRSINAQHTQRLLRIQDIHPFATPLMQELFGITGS

Take `CCCn1c(=O)c2[nH]c(C34CC5CC3C[C@@H](C5)C4)nc2n(CCC)c1=O`: the Z-AUC in [1] is 0.471 (inactive); in [1] (setting [21]), 0.393; in assay [1] (measured here: PEO4 Z-AUC), 0.158.
For `OCCC#Cc1nc(-c2ccc(F)cc2)c(-c2ccncc2)n1CCCc1ccccc1`, the Z-AUC in assay [1] was 1.23 (inactive); in assay [1] (setting [21]) it was 0.482; in [1] (measured here: PEO4 Z-AUC), 0.663.
As to `CCN(CC)CCCC(C)Nc1ccnc2cc(Cl)ccc12` (stereo unspecified), the Z-AUC is 0.106 (inactive) in assay [1], 0.505 in assay [1] (setting [21]) and 0.615 in assay [1] (measured here: PEO4 Z-AUC).
On to `CN(C)c1ccc(Nc2nc(N)n(C(=O)c3c(F)cccc3F)n2)cc1`, for which the Z-AUC is 0.994 (inactive) in [1], 0.58 in assay [1] (setting [21]) and 0.398 in assay [1] (measured here: PEO4 Z-AUC).
The corresponding values for `C[C@]12CCC(=O)C=C1CC[C@@H]1[C@@H]2[C@@H](O)C[C@@]2(C)[C@H]1CC[C@]2(O)C(=O)CO` are 0.00041 (inactive), 0.66 and -0.19.
On to `O=C(Nc1cccnc1)N1CCC(Cc2cccc(Oc3ccc(C(F)(F)F)cn3)c2)CC1`, for which the Z-AUC in [1] is -0.589 (inactive); in assay [1] (setting [21]), -1.46; in assay [1] (measured here: PEO4 Z-AUC) it was -1.18.
The corresponding values for `COc1ccc(CCN2CCN(CCCc3ccccc3)CC2)cc1OC` are -0.614 (inactive), -0.141 and -0.419.
In the case of `O=c1ncn2nc(Sc3ccc(F)cc3F)ccc2c1-c1c(Cl)cccc1Cl`, the Z-AUC in [1] was -0.105 (inactive); in assay [1] (setting [21]), 0.606; in assay [1] (measured here: PEO4 Z-AUC), 0.747.
Regarding `CCCS(=O)(=O)Nc1ccc(F)c(C(=O)c2c[nH]c3ncc(-c4ccc(Cl)cc4)cc23)c1F`, the Z-AUC in assay [1] was 0.0673 (inactive); in assay [1] (setting [21]) it was -0.745; in assay [1] (measured here: PEO4 Z-AUC), -0.427.
As for `NC(=O)c1cnccn1`, the result in [2], in assay [3], in [4], in assay [5] and in [19] was inactive. In addition, the Z-AUC in assay [1] is 0.616 (inactive); in [1] (setting [21]) it was 0.733; in assay [1] (measured here: PEO4 Z-AUC) it was 0.41. The z-score in [6] (TFE3-RCC UOK109 viability, measured here: UOK109 Z-AUC) came out at 0.906; in assay [6] (TFE3-RCC viability, measured here: UOK124 Z-AUC), 0.826; in assay [6] (TFE3-RCC viability, measured here: UOK145 Z-AUC), 0.673. In addition, the activity, negative = inhibition in assay [7] (parasite line A) is 13.8% (inactive); in assay [7] (parasite line B) it was 12.8% (inactive). In addition, the Potency result in assay [8], in assay [9], in assay [10], in assay [11], in [12] and in assay [13] was “inactive” in each case. The Potency result in assay [14], in assay [15], in assay [16], in assay [17], in assay [18] and in [20] was “inactive” throughout.
With `Cc1cccc(-c2nn(C(=S)Nc3ccccc3)cc2-c2ccnc3ccccc23)n1`, the Z-AUC in assay [1] was 0.884 (inactive); in assay [1] (setting [21]) it was 0.402; in assay [1] (measured here: PEO4 Z-AUC), 0.406.
The corresponding values for `Oc1cccc(-c2nc(N3CCOCC3)c3oc4ncccc4c3n2)c1` are -0.82 (inactive), -0.749 and -0.797.
In the case of `Cn1cnc2c(F)c(Nc3ccc(Br)cc3Cl)c(C(=O)NOCCO)cc21`, the Z-AUC in [1] was 0.189 (inactive); in [1] (setting [21]) it was 0.0472; in assay [1] (measured here: PEO4 Z-AUC) it was -0.246.
